Reference: PubChem BioAssay AID602292 (National Center for Advancing Translational Sciences (NCATS), 2012)
Out of some 1,300 compounds screened, about 380 (29%) were called active. Another 37% or so got no clear call; they are omitted. This is one part of the list. Values without a mark were called inactive. Calls come from the whole dose curve; as a rule, active = well fitted inhibition curve with a large enough effect; inconclusive = small, poorly fitted or top-dose-only effect; inactive = flat fitted curve, though single readings scatter.

The compounds below were run against Thyrotropin receptor (Homo sapiens) (UniProt P16473) (assay: qHTS for antagonists of the Thyroid Stimulation Hormone Receptor: Hit Validation in Primary Screen). Conditions: TSHR-expressing cells, cAMP antagonist mode; series mostly up to 58 µM; activity change, negative = inhibition: at the top concentration.
How it was run: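 Competitive HTRF detected cAMP in lysates of TSHR cells, read 30 minutes after antibody and d2 addition at room temperature. Before lysis, cells had 2 hours at 37 deg C with compound plus EC80 TSH, 4nM final.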
% is set by controls: 0 for no effect and ±100 for the full control effect; potency is the fitted concentration of half-maximal effect.
Note: nearly all actives have a fitted effect of over 80% in size.
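Throughout, for activity change, negative = inhibition: cells stimulated with TSH at EC80 of 4 nM during compound exposure; cAMP by competitive HTRF where cellular cAMP lowers the 665 nm FRET signal.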

Thyrotropin receptor (Homo sapiens), sequence (P16473 whole entry, looked up): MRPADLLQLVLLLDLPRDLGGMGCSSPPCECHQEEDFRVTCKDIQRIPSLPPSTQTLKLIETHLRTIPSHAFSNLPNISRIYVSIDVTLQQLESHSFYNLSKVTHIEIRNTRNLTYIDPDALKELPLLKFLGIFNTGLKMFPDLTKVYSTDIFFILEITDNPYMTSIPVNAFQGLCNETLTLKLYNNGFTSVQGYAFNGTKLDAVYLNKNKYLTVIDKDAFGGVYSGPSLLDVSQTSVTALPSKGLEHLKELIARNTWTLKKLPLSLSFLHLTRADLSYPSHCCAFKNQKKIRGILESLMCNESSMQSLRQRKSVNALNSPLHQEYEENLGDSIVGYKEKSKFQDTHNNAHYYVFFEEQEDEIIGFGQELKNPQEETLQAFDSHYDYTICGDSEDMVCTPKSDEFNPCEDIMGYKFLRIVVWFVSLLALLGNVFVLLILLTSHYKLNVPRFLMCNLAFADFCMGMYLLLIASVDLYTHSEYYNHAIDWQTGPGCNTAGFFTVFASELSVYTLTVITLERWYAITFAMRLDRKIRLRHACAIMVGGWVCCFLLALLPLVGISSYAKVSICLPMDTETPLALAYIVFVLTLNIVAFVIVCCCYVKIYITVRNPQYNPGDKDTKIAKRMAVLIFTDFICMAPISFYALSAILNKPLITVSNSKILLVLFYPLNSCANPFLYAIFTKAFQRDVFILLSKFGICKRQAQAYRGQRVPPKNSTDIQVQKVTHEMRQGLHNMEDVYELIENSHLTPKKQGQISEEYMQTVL

Row | Structure (SMILES) | Potency | activity change, negative = inhibition [%]
1 | Cc1ccccc1C(=O)Nc1nnc(SCC(=O)NC2CC2)s1 | – | -11.8
2 | Cc1c(N=Nc2c(-c3ccc([N+](=O)[O-])cc3)[nH]n(C(N)=S)c2=O)cccc1[N+](=O)[O-] | 3.79 µM (active) | –
3 | O=C(NC1CCOc2ccccc21)c1ccccn1 (stereo not drawn) | – | -1.38
4 | Cc1ccccc1NC(=O)CCc1c(C)nn(-c2ccc(N3CCOCC3)nn2)c1C | – | -1.58
5 | COC(=O)c1ccc(/C(O)=C(\C#N)c2nc3ccccc3s2)cc1 | 15.1 µM (active) | –
6 | Cc1ccc(NC(=O)CCc2nnc3ccc(NCc4ccco4)nn23)nc1 | – | -7.92
7 | O=C1NC(=S)SC1=C1CCCCCC1 | 30.1 µM (active) | –
8 | O=C(COC(=O)C12CC3CC(CC(Br)(C3)C1)C2)Nc1cccc(S(=O)(=O)N2CCOCC2)c1 | 23.9 µM (active) | –
9 | Cc1ccc(-c2cnc(C3CC3)o2)cc1S(=O)(=O)Nc1ccccc1 | 30.1 µM (active) | –
10 | O=C(CSc1ccccn1)Nc1cccc2ccccc12 | – | -7.49
11 | O=C(CN1C(=O)NC2(CCCCCC2)C1=O)N1CCC(Cc2ccccc2)CC1 | 21.3 µM (active) | –
12 | Clc1ccccc1CN(Cc1ccccc1)c1ncnc2nc[nH]c12 | 26.9 µM (active) | –
13 | CCOc1ccnc2c1c(=O)n(Cc1cc(OC)cc(OC)c1)c(=O)n2C | – | -3.23
14 | CC(C)(C)c1ccc(C(=O)CC(Sc2ccc(Cl)cc2)C(=O)O)cc1 (stereo not drawn) | 37.9 µM (active) | –
15 | CCOc1ccccc1-n1c(=S)sc2c(=O)n(-c3ccc(F)cc3)c(SCC(=O)O)nc21 | – | -3.34
16 | CCN(c1ccc(OC)cc1)S(=O)(=O)c1cc(-c2cc(C)no2)ccc1C(C)C | – | -9.45
17 | COC(=O)C1C(=O)NC(SC)=C(C#N)C1c1ccccc1 (stereo not drawn) | – | -3.77
18 | CCC(=O)OCCNc1cc(Sc2nc3ccccc3[nH]2)c2nonc2c1[N+](=O)[O-] | 23.9 µM (active) | –
19 | O=C1C=C(c2ccc(Cl)c(C(F)(F)F)c2)C[C@@H](c2ccc(Cl)cc2)C1 | – | -9.56
20 | CC1=CCC2C(=O)N(c3ccc(C(=O)Nc4ccccc4Cl)cc3)C(=O)C2C1 (stereo not drawn) | – | -3.11
21 | Cc1c(C(=O)Nc2ccc3c(c2)OCCO3)sc2nc(-c3ccccc3)cn12 | 30.1 µM (active) | –

Row | Structure (SMILES) | Potency | activity change, negative = inhibition [%]
22 | CC(C)(CNC(=O)C1c2ccccc2-c2ccccc21)N1CCOCC1 | – | 2.56
23 | N#Cc1c(F)cccc1N1CCN(Cc2ccc3c(c2)OCO3)CC1 | – | -2.54
24 | COc1ccc(-c2csc(NC(=O)c3ccccc3NS(=O)(=O)c3ccc(C)cc3)n2)cc1 | 3.38 µM (active) | –
25 | Cc1cc(C)c2oc(C(=O)Nc3ccc(S(=O)(=O)Nc4nccc(C)n4)cc3)cc(=O)c2c1 | – | -4.03
26 | O=[N+]([O-])c1ccc(Sc2cccc[n+]2[O-])c2nonc12 | 8.49 µM (active) | –
27 | COC(=O)c1nc2n(n1)C(c1cccc(Cl)c1)C1=C(CCCC1=O)N2 (stereo not drawn) | – | -1.3
28 | COc1ccc(C2c3ccc(O)cc3Oc3ncn(Cc4ccco4)c(=N)c32)cc1 (stereo not drawn) | – | -6.31
29 | CC(=O)Oc1c(I)cc(I)cc1C(=O)Nc1ccc(Cl)cc1 | 1.9 µM (active) | –
30 | O=C1/C(=C\c2cc([N+](=O)[O-])ccc2O)SC(=S)N1Cc1ccc(Cl)cc1 | 2.69 µM (active) | –
31 | COc1ccc(-n2nnnc2SCC(=O)NC2CCCC2)cc1OC | – | 0.403
32 | O=C(NN=C1CCCC1)c1cc(Cl)cc(Cl)c1O | – | -9.28
33 | CCC(C)NC(=O)CN1C(=O)CSc2ccc(S(=O)(=O)N3CCCC3)cc21 (stereo not drawn) | – | -7.63
34 | CCC1Sc2ccc(S(=O)(=O)CCC(=O)Nc3ccccc3Cl)cc2NC1=O (stereo not drawn) | – | -11.6
35 | COc1cc(/C=C(\C#N)c2nc3ccccc3s2)cc([N+](=O)[O-])c1O | 7.57 µM (active) | –
36 | N#C/C(=N\Nc1ccc(S(=O)(=O)N2CCc3ccccc32)cc1)C(N)=S | 9.53 µM (active) | –
37 | COc1ccccc1NC(=O)NNC(=O)CCN1CCOCC1 | – | -2.97
38 | CC1CCN(CCCNC(=O)CN2C(=O)CSc3ccc(S(=O)(=O)N4CCOCC4)cc32)CC1 | – | 0.173
39 | COc1ccc(CCNC2=C(Cl)C(=O)N(CCc3ccc(OC)c(OC)c3)C2=O)cc1OC | 21.3 µM (active) | –
40 | Cc1ccc(-c2nc3ccc(C(=O)O)cc3nc2-c2ccc(C)cc2)cc1 | 23.9 µM (active) | –
41 | O=C1OC(CC(=O)N(Cc2nnc(-c3ccc(Cl)cc3)o2)C2CC2)c2ccccc21 (stereo not drawn) | – | -6.17
42 | Cc1cccc(NC(=S)NCC(C)CSc2ccc(Cl)cc2)c1 (stereo not drawn) | 30.1 µM (active) | –

Row | Structure (SMILES) | Potency | activity change, negative = inhibition [%]
43 | Cc1cccc(OCCCCc2c(C)n[nH]c2C)c1C | 30.1 µM (active) | –
44 | CCCn1nnc(NC(=O)C(C)Oc2ccc(Cl)cc2Cl)n1 (stereo not drawn) | – | 1.58
45 | COCCNc1oc(Cc2cccc3ccccc23)nc1C#N | – | -5.82
46 | COC(=O)c1sc(-c2ccc(Cl)cc2)cc1NC(=O)/C=C/C(=O)O | 30.1 µM (active) | –
47 | CSCCCNC(=O)c1ccc(OC2CCN(C(=O)c3cccnc3)CC2)cc1 | – | -5.76
48 | COc1ccc2cc(/C=C3\SC(=S)NC3=O)c(N3CCOCC3)nc2c1 | 3.38 µM (active) | –
49 | Cc1sc(N/N=C/c2cccnc2)nc1-c1ccccc1 | 23.9 µM (active) | –
50 | Cc1ccccc1N1CCN(C2CCCN(C(=O)c3cnsn3)C2)CC1 (stereo not drawn) | – | -2.71
51 | Cc1ccc(-n2nc3c(=O)n(C(C)C(=O)NC4CC4)nc(C)c3c2C)cc1 (stereo not drawn) | – | -5.96
52 | CCOc1ccc(CCNC(=O)c2ccc3c(=O)[nH]c4c(C(=O)NC(C)C)sc(=S)n4c3c2)cc1 | 6.01 µM (active) | –
53 | COc1ccc(CNC(=O)CCS(=O)(=O)c2ccc3c(c2)CCN3C(C)=O)cc1 | – | -3.72
54 | CC(C)Oc1ccc(C(=O)NCCNC(=O)c2ccco2)cc1 | – | -4.87
55 | Cc1ccc(S(=O)(=O)N2CCN(C(=O)Cc3ccsc3)CC2)c(C)c1 | – | -0.288
56 | Cc1cccc(OC2CCN(Cc3nc(CC4CC4)no3)CC2)c1 | – | -10.7
57 | COc1ccc(NC(=O)c2ccc3ccccc3n2)cc1S(=O)(=O)Nc1ccccc1Cl | – | -2.39
58 | CN(C)c1ccc(/C=C/c2cc[n+](C)cc2)cc1 | 37.9 µM (active) | –
59 | CCCCCC/C(C)=C1/SC(=S)NC1=O | 30.1 µM (active) | –
60 | CS(=O)(=O)N1CCc2cc(C(=O)Nc3ccc(COCC(F)(F)F)cc3)ccc21 | – | -11.9
61 | Cc1ccc(/C=C/C(=O)Nc2ccc(Oc3ccccc3)cc2)o1 | 23.9 µM (active) | –
62 | Nc1ccc(C(=O)NC2CCSc3ccccc32)cc1[N+](=O)[O-] (stereo not drawn) | – | -14.1
63 | CN1/C(=C/C(=O)c2nc(S(C)(=O)=O)ncc2Cl)C(C)(C)c2ccccc21 | 21.3 µM (active) | –
